Assay [1] concerns the target Retinoic acid receptor RXR-alpha (Homo sapiens) (UniProt P19793). As to the kind of experiment: ATG_RXRa_TRANS: Attagene TRANS-FACTORIAL HepG2 Assay for human Retinoid X Receptor alpha (RXRa) (AID 2283012; active = hit-call score of the fitted dose curve at least 0.9, where 1 is the maximum). In short, it runs like this:
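Chimeric NR-GAL4 trans-activation in HepG2, 24 h treatment; reporter transcripts quantified by fluorescence on capillary electrophoresis, analysed for upward change from DMSO.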

Assay [2] addresses human Retinoid X Receptor beta (RXRb), RXRB (gene 6257) (UniProt P28702). As to the kind of experiment: ATG_RXRb_TRANS: Attagene TRANS-FACTORIAL HepG2 Assay for human Retinoid X Receptor beta (RXRb) (AID 2283013; active = hit-call score of the fitted dose curve at least 0.9, where 1 is the maximum). In short, it runs like this: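 After a 24 h incubation with test chemical, transfected HepG2 cells carrying NR-Gal4 fusions and GAL4-UAS reporter transcription units yield RNA whose reporter cDNA is FAM-labelled, HpaI-cut and sized by capillary electrophoresis; increases over DMSO are scored.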

Assay [3] deals with human Thyroid Receptor alpha (THRa1), THRA (gene 7067) (UniProt P10827). Put plainly: ATG_THRa1_TRANS: Attagene TRANS-FACTORIAL HepG2 Assay for human Thyroid Receptor alpha (THRa1) (AID 2283014; active = hit-call score of the fitted dose curve at least 0.9, where 1 is the maximum). In outline:
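Reporter transcript induction, read by capillary electrophoresis of 6-FAM-labelled RT-PCR products, reflects activity of a transfected THRa1-Gal4 fusion in HepG2 liver cells. Cells were dosed for 24 h; activity was fitted in the positive direction against DMSO.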

Read-out in assay [4]: E-selectin (Homo sapiens) (UniProt P16581)
Put plainly: BSK_3C_Eselectin: BioMAP Diversity Plus: 3C Assay for Eselectin Biomarker Activity (AID 2283015).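 As to outcome: cell surface E-selectin protein quantified by ELISA 24 h after dosing.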 The note with it: primary human endothelial cells (HUVEC); actives raise or lower the signal. In outline:
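ELISA read-out of E-selectin on endothelial monolayers after 24 h chemical treatment. Human umbilical vein primary cells served as the system, with DMSO defining baseline activity for bidirectional fitting.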

Read-out in assay [5]: Interleukin-1 alpha (IL1a), IL1A (gene 3552)
Put plainly: BSK_BE3C_IL1a: BioMAP Diversity Plus: BE3C Assay for Interleukin-1 alpha (IL1a) Biomarker Activity (AID 2283016). The note with it: primary human bronchial epithelial cells; actives raise or lower the signal. In outline:
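Measured in human lung primary bronchial epithelial cells: IL-1a by ELISA at 24 h after dosing, with bidirectional fitting against DMSO.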

Read-out in assay [6]: Monocyte Chemoattractant Protein-1 (MCP1), CCL2 (gene 6347)
As to the kind of experiment: BSK_3C_MCP1: BioMAP Diversity Plus: 3C Assay for Monocyte Chemoattractant Protein-1 (MCP1) Biomarker Activity (AID 2283017). The note with it: primary human endothelial cells (HUVEC); actives raise or lower the signal. In outline:
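ELISA read-out of MCP-1 from human umbilical vein endothelial cell cultures harvested 24 h post-dosing. Gain or loss of signal was fitted relative to DMSO.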

Read-out in assay [7]: Monocyte Chemoattractant Protein-1 (MCP1), CCL2 (gene 6347)
Put plainly: BSK_4H_MCP1: BioMAP Diversity Plus: 4H Assay for Monocyte Chemoattractant Protein-1 (MCP1) Biomarker Activity (AID 2283018). The settings on record: primary human endothelial cells (HUVEC); actives raise or lower the signal. In short, it runs like this:
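Primary human umbilical vein endothelium is exposed to chemical for 24 h before MCP-1 is assayed by ELISA. Concentration-response fitted bidirectionally relative to DMSO.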

Read-out in assay [8]: Human Leukocyte Antigen - DR isotype (HLADR), HLA-DRA (gene 3122)
Put plainly: BSK_3C_HLADR: BioMAP Diversity Plus: 3C Assay for Human Leukocyte Antigen - DR isotype (HLADR) Biomarker Activity (AID 2283019). The note with it: primary human endothelial cells (HUVEC); actives raise or lower the signal. In outline: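 ELISA readout of surface HLA-DR on human umbilical vein endothelium, taken 24 h after chemical treatment. Gain- and loss-of-signal were both fitted relative to DMSO.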

Read-out in assay [9]: Interleukin-8 (IL8), CXCL8 (gene 3576)
As to the kind of experiment: BSK_3C_IL8: BioMAP Diversity Plus: 3C Assay for Interleukin-8 (IL8) Biomarker Activity (AID 2283020). The note with it: primary human endothelial cells (HUVEC); actives raise or lower the signal. In short, it runs like this: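 Using DMSO-treated wells as the baseline, bidirectional curve fitting was applied to ELISA-measured IL-8 from human umbilical vein endothelial cultures sampled 24 h after compound addition.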

Read-out in assay [10]: Monokine induced gamma interferon (MIG), CXCL9 (gene 4283)
As to the kind of experiment: BSK_3C_MIG: BioMAP Diversity Plus: 3C Assay for Monokine induced gamma interferon (MIG) Biomarker Activity (AID 2283021). The note with it: primary human endothelial cells (HUVEC); actives raise or lower the signal. In short, it runs like this:
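ELISA-measured MIG in dosed HUVEC 3C cultures at 24 h, analysed by bidirectional fitting with DMSO defining baseline activity.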

Assay [11] deals with human Vitamin D Receptor (VDR), VDR (gene 7421) (UniProt P11473). As to the kind of experiment: ATG_VDR_TRANS: Attagene TRANS-FACTORIAL HepG2 Assay for human Vitamin D Receptor (VDR) (AID 2283022; active = hit-call score of the fitted dose curve at least 0.9, where 1 is the maximum). In outline:
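Steps: transfect HepG2 with GAL4-UAS-driven reporter constructs; dose compounds 24 h; isolate RNA, reverse-transcribe, PCR-amplify with 6-FAM-labelled primer extension and HpaI digestion; quantify fragments by capillary electrophoresis relative to DMSO.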

Assay [12] is described as follows: BSK_3C_SRB: Viability Assessment in the BioMAP Diversity Plus: 3C Assay (AID 2283023).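 Also: fitted both ways against DMSO so a hit may be signal rise or drop.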 The note with it: primary human endothelial cells (HUVEC). In outline:
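Absorbance at 560 nm of sulforhodamine B-stained (0.1%) total protein served as a cytotoxicity readout in human umbilical vein endothelial cells, 24 h after chemical treatment. Signal was fitted bidirectionally relative to DMSO.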

Assay [13] in a line: BSK_3C_Vis: BioMAP Diversity Plus: 3C Assay for Morphology Visualization (AID 2283025).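 Also: fitted both ways so gain or loss versus DMSO counts.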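 As to AC50: light microscopy image of cell morphology used as background control.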 The note with it: primary human endothelial cells (HUVEC). In outline: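 Light-microscopy morphology readout, 24 h exposure, human primary umbilical vein endothelium; analysed relative to DMSO with bidirectional fitting.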
Read-out in assay [14]: Pselectin, SELP (gene 6403)
Put plainly: BSK_4H_Pselectin: BioMAP Diversity Plus: 4H Assay for Pselectin Biomarker Activity (AID 2283026). The note with it: primary human endothelial cells (HUVEC); actives raise or lower the signal. In short, it runs like this: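 Bidirectional fits against DMSO gave the endpoint. Cells: primary human umbilical vein endothelium, chemical-treated for 24 h before ELISA detection of P-selectin.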

Assay [15] in a line: BSK_4H_SRB: Viability Assessment in the BioMAP Diversity Plus: 4H Assay (AID 2283027).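 Also: cells exposed to compound for 24 h before staining.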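 As to AC50: curves fitted both ways versus DMSO so AC50 may be loss or gain.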 The note with it: primary human endothelial cells (HUVEC). In outline:
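Cytotoxicity read-out in primary human endothelial cells: after 24 h compound exposure, cells were TCA-fixed (10%), stained with 0.1% SRB and absorbance taken at 560 nm. Values fitted in both directions relative to DMSO.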

The nature of assay [16]: BSK_BE3C_SRB: Viability Assessment in the BioMAP Diversity Plus: BE3C Assay (AID 2283028).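 As to AC50: fitted both ways so AC50 may mark signal gain or loss versus DMSO.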 The note with it: primary human bronchial epithelial cells. In short, it runs like this:
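Cells (human bronchial epithelial, primary) are treated with chemicals, and after 24 h the parallel cultures are fixed in 10% TCA. These are then stained with 0.1% SRB and read at 560 nm. Gain or loss of signal is fitted relative to DMSO.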

Read-out in assay [17]: Urokinase-type plasminogen activator receptor (uPAR), PLAUR (gene 5329)
As to the kind of experiment: BSK_4H_uPAR: BioMAP Diversity Plus: 4H Assay for Urokinase-type plasminogen activator receptor (uPAR) Biomarker Activity (AID 2283030). The note with it: primary human endothelial cells (HUVEC); actives raise or lower the signal. In short, it runs like this:
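Cell-surface uPAR ELISA signal, measured 24 h after dosing human umbilical vein endothelial cells, was analyzed with bidirectional fitting relative to DMSO. Parallel SRB staining of total protein tracked overt cytotoxicity.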

Read-out in assay [18]: Vascular endothelial growth factor receptor 2 (Homo sapiens) (UniProt P35968)
As to the kind of experiment: BSK_4H_VEGFRII: BioMAP Diversity Plus: 4H Assay for Vascular endothelial growth factor receptor 2 (VEGFR2) Biomarker Activity (AID 2283031). The settings on record: primary human endothelial cells (HUVEC); actives raise or lower the signal. In short, it runs like this: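 ELISA read-out of VEGFRII in primary human umbilical vein endothelium, taken 24 h after chemical treatment. Responses are expressed relative to DMSO, with bidirectional fitting.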

Read-out in assay [19]: Matrix Metallopeptidase 1 (MMP1), MMP1 (gene 4312)
Put plainly: BSK_BE3C_MMP1: BioMAP Diversity Plus: BE3C Assay for Matrix Metallopeptidase 1 (MMP1) Biomarker Activity (AID 2283024). The note with it: primary human bronchial epithelial cells; actives raise or lower the signal. In short, it runs like this: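 In this multiplexed primary-cell system, human bronchial epithelium received chemicals for 24 h before an ELISA for MMP1. Values reflect bidirectional fits normalised to the DMSO baseline.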

Read-out in assay [20]: Thrombomodulin, THBD (gene 7056)
As to the kind of experiment: BSK_3C_Thrombomodulin: BioMAP Diversity Plus: 3C Assay for Thrombomodulin Biomarker Activity (AID 2283029). The note with it: primary human endothelial cells (HUVEC); actives raise or lower the signal. In short, it runs like this: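 In a multiplexed primary-cell system, human umbilical vein endothelium received chemical and was assayed 24 h later for thrombomodulin by ELISA. Parallel cultures were SRB-stained (0.1% SRB after 10% TCA fixation, read at 560 nm) to flag cytotoxicity.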

Molecules are shown by their SMILES. Values joined by “and” are separate entries in the source; they are usually repeats but may differ in a detail not shown here. Equal entries are not always repeated. Results filed as inconclusive are left out. Where a structure was tested more than once in an assay, its records may differ in their call. Active and inactive are the calls of the source. The calls were made as follows, unless noted: active = hit-call score of the fitted dose curve at least 0.9, where 1 is the maximum; inactive = score below 0.9.

Six molecules from PubChem BioAssay (EPA / NIEHS) can be followed below.

Sequence of human Thyroid Receptor alpha (THRa1), THRA (gene 7067) (P10827 whole entry, looked up, the tested form may be a part): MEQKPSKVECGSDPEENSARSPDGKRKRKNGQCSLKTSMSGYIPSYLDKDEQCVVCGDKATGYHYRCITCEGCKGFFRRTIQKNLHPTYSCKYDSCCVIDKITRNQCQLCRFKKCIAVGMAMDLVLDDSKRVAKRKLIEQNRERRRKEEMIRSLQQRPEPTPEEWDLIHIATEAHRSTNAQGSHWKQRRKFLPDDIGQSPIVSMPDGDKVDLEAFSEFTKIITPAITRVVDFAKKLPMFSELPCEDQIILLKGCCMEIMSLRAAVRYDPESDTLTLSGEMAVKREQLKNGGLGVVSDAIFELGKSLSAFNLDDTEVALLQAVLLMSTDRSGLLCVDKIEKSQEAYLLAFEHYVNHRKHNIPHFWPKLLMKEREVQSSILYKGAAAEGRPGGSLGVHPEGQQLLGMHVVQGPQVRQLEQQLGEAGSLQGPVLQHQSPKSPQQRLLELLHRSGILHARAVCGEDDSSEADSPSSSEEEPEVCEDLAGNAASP
Sequence of human Retinoid X Receptor beta (RXRb), RXRB (gene 6257) (P28702 whole entry, looked up, the tested form may be a part): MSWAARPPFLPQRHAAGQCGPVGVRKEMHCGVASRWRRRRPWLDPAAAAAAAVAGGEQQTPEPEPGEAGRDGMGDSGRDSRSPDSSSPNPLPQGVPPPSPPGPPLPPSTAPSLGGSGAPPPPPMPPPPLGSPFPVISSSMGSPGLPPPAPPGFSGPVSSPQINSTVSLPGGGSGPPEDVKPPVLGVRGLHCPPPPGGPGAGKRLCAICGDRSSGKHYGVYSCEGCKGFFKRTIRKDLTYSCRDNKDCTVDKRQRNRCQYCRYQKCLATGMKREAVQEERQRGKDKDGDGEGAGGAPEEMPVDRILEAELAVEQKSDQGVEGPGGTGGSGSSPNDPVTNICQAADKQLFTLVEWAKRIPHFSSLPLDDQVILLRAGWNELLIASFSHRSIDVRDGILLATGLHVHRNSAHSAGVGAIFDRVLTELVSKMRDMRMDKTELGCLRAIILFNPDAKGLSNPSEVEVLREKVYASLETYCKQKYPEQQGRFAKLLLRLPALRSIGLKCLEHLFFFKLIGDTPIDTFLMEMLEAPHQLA
Sequence of Retinoic acid receptor RXR-alpha (Homo sapiens) (P19793 whole entry, looked up, the tested form may be a part): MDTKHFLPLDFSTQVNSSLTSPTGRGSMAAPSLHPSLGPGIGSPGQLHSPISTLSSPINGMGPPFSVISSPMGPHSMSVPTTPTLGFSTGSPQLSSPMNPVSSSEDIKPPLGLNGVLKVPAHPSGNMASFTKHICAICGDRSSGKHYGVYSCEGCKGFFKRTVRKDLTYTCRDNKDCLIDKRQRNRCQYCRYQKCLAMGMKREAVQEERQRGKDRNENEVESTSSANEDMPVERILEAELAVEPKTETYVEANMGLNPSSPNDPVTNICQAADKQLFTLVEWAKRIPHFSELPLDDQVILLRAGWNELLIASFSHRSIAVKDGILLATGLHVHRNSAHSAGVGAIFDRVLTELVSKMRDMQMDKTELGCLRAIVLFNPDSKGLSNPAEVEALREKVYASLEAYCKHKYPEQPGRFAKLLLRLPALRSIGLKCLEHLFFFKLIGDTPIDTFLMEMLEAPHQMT
Sequence of E-selectin (Homo sapiens) (P16581 whole entry, looked up): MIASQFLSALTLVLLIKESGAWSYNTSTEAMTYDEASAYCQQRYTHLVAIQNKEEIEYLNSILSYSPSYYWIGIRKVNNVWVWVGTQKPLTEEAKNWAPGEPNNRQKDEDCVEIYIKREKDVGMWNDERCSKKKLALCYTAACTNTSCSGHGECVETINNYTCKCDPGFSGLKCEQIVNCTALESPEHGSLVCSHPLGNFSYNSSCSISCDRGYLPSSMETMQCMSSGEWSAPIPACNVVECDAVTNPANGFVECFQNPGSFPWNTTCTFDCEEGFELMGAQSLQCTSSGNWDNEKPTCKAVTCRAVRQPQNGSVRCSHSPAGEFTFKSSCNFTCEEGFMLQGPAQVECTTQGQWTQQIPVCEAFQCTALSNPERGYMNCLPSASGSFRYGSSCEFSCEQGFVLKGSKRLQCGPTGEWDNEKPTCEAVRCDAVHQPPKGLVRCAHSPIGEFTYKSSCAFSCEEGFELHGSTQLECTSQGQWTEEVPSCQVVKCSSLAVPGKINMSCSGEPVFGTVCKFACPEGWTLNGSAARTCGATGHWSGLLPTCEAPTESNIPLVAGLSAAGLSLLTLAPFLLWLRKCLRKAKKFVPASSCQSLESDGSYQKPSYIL
Sequence of human Vitamin D Receptor (VDR), VDR (gene 7421) (P11473 whole entry, looked up, the tested form may be a part): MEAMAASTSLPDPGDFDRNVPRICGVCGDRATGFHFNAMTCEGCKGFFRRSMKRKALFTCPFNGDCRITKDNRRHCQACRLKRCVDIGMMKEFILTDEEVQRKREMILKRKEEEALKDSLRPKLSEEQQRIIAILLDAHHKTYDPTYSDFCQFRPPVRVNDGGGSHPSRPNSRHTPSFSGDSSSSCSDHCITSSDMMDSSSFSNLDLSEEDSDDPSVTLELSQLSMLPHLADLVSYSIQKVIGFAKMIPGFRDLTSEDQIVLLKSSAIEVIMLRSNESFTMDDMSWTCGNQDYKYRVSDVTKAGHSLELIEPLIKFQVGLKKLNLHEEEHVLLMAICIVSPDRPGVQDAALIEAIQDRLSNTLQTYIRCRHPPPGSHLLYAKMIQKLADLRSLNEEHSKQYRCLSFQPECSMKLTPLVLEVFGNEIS

By AC50 is commonly meant the midpoint of the concentration-response curve, whichever way the signal moves. For `CCNS(=O)(=O)C(F)(F)C(F)(F)C(F)(F)C(F)(F)C(F)(F)C(F)(F)C(F)(F)C(F)(F)F`, the result in assay [1], in assay [2], in assay [3], in [4], in assay [5] and in [6] was inactive. Also, the outcome in assay [7], in assay [8], in assay [9], in assay [10], in assay [11] and in [12] was inactive. For the same molecule, the outcome in [13], in assay [14], in [15], in assay [16], in [17] and in [18] was inactive. In addition, the AC50 is 44.5 µM (active) and 21.9 µM (active) in [5]; 51.4 µM (active) in assay [6]; 30 µM (active) in [7]; 14.6 µM (active) and 6.07 µM (active) in [8]; 26 µM (active) in [9]; 43.4 µM (active) and 44.3 µM (active) in [12]. Also, the AC50 in assay [14] is 30 µM (active) and 43.4 µM (active); in [15], 45.1 µM (active) and 47.3 µM (active); in [16], 49.7 µM (active) and 50.3 µM (active).

As for `CO[C@@H]1[C@H](OC(=O)NC(=O)CCl)CC[C@]2(CO2)[C@H]1[C@@]1(C)O[C@@H]1CC=C(C)C`, the molecule was called inactive in assay [1], in assay [2], in assay [3], in assay [5], in [6] and in assay [7]. The outcome in [9], in assay [10], in assay [11], in assay [12], in assay [19] and in assay [13] was inactive. In addition, the outcome in [15], in assay [16], in assay [20], in assay [17] and in [18] was inactive. Besides, the results for the AC50 in [4], in assay [8] and in assay [14] were 5.16 µM (active), 8.98 µM (active) and 2.09 µM (active), respectively.

Regarding `O=C1CCCO1`, the outcome in assay [1], in [3], in assay [4], in [5], in assay [6] and in assay [7] was inactive. For the same molecule, the outcome in [8], in assay [9], in assay [10], in assay [11], in [12] and in assay [14] was inactive. Further, the outcome in [15], in assay [16], in assay [17] and in assay [18] was inactive. Also, in assay [13], the AC50 was 16.3 µM (active).

Take `CCCCOC(=O)c1ccccc1C(=O)OCc1ccccc1`: the call in assay [1], in assay [2], in assay [4], in assay [5], in [6] and in [8] was inactive. The outcome in assay [9], in assay [10], in assay [12], in assay [19], in assay [13] and in [14] was inactive. Moreover, the outcome in [15], in assay [16], in [20] and in assay [18] was inactive. The AC50 in assay [7] is 11.8 µM (active).

Turning to `CCCCC(CC)COC(=O)c1ccc(C(=O)OCC(CC)CCCC)c(C(=O)OCC(CC)CCCC)c1` (stereo unspecified), the result in assay [1], in assay [4], in assay [5], in assay [6], in assay [7] and in [8] was inactive. The outcome in assay [9], in assay [10], in assay [11], in assay [12], in assay [19] and in assay [13] was inactive. The outcome in [14], in assay [15], in [16], in [20] and in assay [18] was inactive.

Regarding `CC(O)CCO` (stereo unspecified), in assay [2], the AC50 was 6.17 µM (active). The molecule was called inactive in assay [3], in assay [4], in assay [5], in assay [6], in [7] and in [8]. Besides, the outcome in assay [9], in assay [10], in [11], in [12], in assay [19] and in assay [13] was inactive. Moreover, the result in [14], in assay [15], in [16], in [20] and in [18] was inactive.
